Measured values as given in PubChem BioAssay (Tox21).
Values joined by “and” are separate entries in the source; they are usually repeats but may differ in a detail not shown here. Identical values can stand only once. Inconclusive results are not listed. Some compounds were tested as several samples or in several runs, with calls that do not always agree. Active and inactive are the calls of the source. The call rests on the fitted dose curve.

Test: p53 small molecule agonists, cell-based qHTS assay with rat liver microsomes: qHTS cell viability counter screen (AID 1963580); further: nearly all actives have a fitted effect of over 45% in size
Conditions: p53RE-bla HCT-116 + rat microsomes, ATP viability, 16 h; series mostly up to 66 µM; activity change, negative = cytotoxicity: at the top concentration
From the text: National Center for Advancing Translational Sciences [NCATS]
Division of Preclinical Innovation [DPI]
U.S. Environmental Protection Agency [EPA]
National Institutes of Environmental Health Sciences [NIEHS]
National Toxicology Program [NTP]
U.S. Food and Drug Administration [FDA]
p53, a tumor suppressor protein, is activated following cellular insult, including DNA damage and other cellular stresses. The activation of p53 regulates cell fate by inducing DNA repair, cell cycle arrest, apoptosis, or cellular senescence. The activation of p53, therefore, is a good indicator of DNA damage and other cellular stresses. The CellSensor p53RE-bla HCT-116 cell line contains a stably integrated beta-lactamase reporter gene under control of the p53 response elements. The activation of the reporter gene under culture conditions can be detected by fluorescence intensity. This cell line was used to screen the Tox21 10K compound library in the condition of presence of rat liver microsomes and to identify agonists that activate the p53 signaling pathway after in vitro metabolic activation (Ooka et al., Archive of Toxicology 96:1975-1987, 2022). The cytotoxicity of the Tox21 compound library against the p53 RE-bla HCT-116 cell line was tested in parallel by measuring the intra cellular ATP content in the same wells.
Tox21 Assay Protocol Summary:
The p53RE-bla cells were dispensed at 4,000cells/3ul/well in 1536-well black-clear bottom plates. After the assay plates were incubated at 37 C, 5% CO2 incubator for 5 hours, 23 nL of compounds dissolved in DMSO, positive controls or DMSO only was transferred to the assay plate. Following compound addition, 3 uL of rat liver microsomes (Molecular Toxicology, Boone, NC) at final concentration of 0.5 mg/mL and 1uL of B-Nicotinamide adenine dinucleotide 2'-phosphate (NADPH) at final concentration of 0.5 mg/mL were transferred to the assay plate. The plates were incubated at 37 C for 16 hours. 1 uL of LiveBLAzer detection mixture was added to each well and the plates were incubated at room temperature in the dark for 2 h. Fluorescence intensity at 460 and 530 nm emission and 405 nm excitation were measured by an Envision plate reader. For cell viability readout that measures cytotoxicity, 4 ul/well of CellTiter-Glo reagent was added into the assay plates using a Flying Reagent Dispenser. After 30 min incubation at room temperature, the luminescence intensity in the plates was measured using a ViewLux plate reader.
On the % scale 0 is the no-effect control and ±100 the full control effect; potency means the concentration at half of the fitted maximal effect.

| SMILES | activity change, negative = cytotoxicity | Potency |
| --- | --- | --- |
| N#CN=C(N)N | -9.1% (inactive) |  |
| C#CCO | -3.23% (inactive) |  |
| COC(=O)c1ccc(CBr)cc1 | -14.2% (inactive) |  |
| Oc1c(Br)cc(Br)cc1Br |  | inactive |
| O=C/C(Cl)=C(/Cl)C(=O)O | -21.9% (inactive) |  |
| CCCCCCCCCCCOC(=O)c1ccccc1C(=O)OCCCCCCCCCCC | -16% (inactive) |  |
| C=C(C)C#N |  | inactive |
| C[C@]12C=CC3=C4CCC(=O)C=C4CC[C@H]3[C@@H]1CC[C@@H]2O | -14.4% (inactive) |  |
| CCC[N+](=O)[O-] |  | 44.9 µM (active) and inactive |
| NC(=O)OCCCc1ccccc1 | 3.79% [at 30.3 µM] (inactive) |  |
| CCN(CC)CCN1C(=O)CN=C(c2ccccc2F)c2cc(Cl)ccc21 | 0.666% [at 30.3 µM] (inactive) |  |
| CCCN(CCOc1c(Cl)cc(Cl)cc1Cl)C(=O)n1ccnc1 |  | inactive |
| C=CCc1cc(OC)c2c(c1)OCO2 | 5.36% (inactive) |  |
| CN(CCCC(=O)c1cccnc1)N=O | 7.91% (inactive) |  |
| COCC(=O)N(c1c(C)cccc1C)N1CCOC1=O | 21.9% (inactive) |  |
| CN(N=O)C(N)=O | -7.6% (inactive) |  |
| CCC(C)Cl (stereo not given) | 0.0431% (inactive) |  |
| c1ccc(N2CCNCC2)cc1 | 0.345% [at 30.3 µM] (inactive) |  |
| CC(=O)C(Cl)Cl | -0.15% (inactive) |  |
| Clc1ccc(C(Cl)(Cl)Cl)cc1 |  | inactive |

| SMILES | activity change, negative = cytotoxicity | Potency |
| --- | --- | --- |
| C[N+](C)(C)C | 3.19% (inactive) |  |
| ClCc1cccnc1 |  | inactive |
| CCCCCCCCCCCC[N+](C)(C)CCOc1ccccc1 |  | 45.8 µM (active) and inactive |
| C=CCBr | -5.44% (inactive) |  |
| O=C(Cl)c1ccccc1 | -1.44% (inactive) |  |
| CCCSC(=O)Cl | 0.163% (inactive) |  |
| O=C(NC(=O)c1ccccc1Cl)Nc1ccc(OC(F)(F)F)cc1 | -16.1% (inactive) |  |
| O=[N+]([O-])c1ccc(Cl)c(Cl)c1 |  | inactive |
| c1cc2c(c(N3CCNCC3)c1)OCCO2 | -0.86% [at 30.3 µM] (inactive) |  |
| COP(=S)(OC)SCN1C(=O)c2ccccc2C1=O |  | inactive |
| Cc1cccc(C)c1NC(=O)CN1CCCC1=O |  | inactive |
| O=[N+]([O-])c1ccc(CBr)cc1 | 1.26% (inactive) |  |
| OC[C@@H](O)[C@H]1O[C@@H]2O[C@H](C(Cl)(Cl)Cl)O[C@@H]2[C@H]1O |  | inactive |
| CCC[CH2][Sn]([Cl])([CH2]CCC)[CH2]CCC |  | 4.09 µM (active) and 4.08 µM (active) |
| O=C(O)CC[N+](=O)[O-] |  | inactive |
| CCC12COCN1COC2 |  | inactive |
| Nc1ccc(Cc2ccc(N)cc2)cc1 |  | inactive |
| Nc1c(Cl)c(Cl)nc(C(=O)O)c1Cl |  | inactive |
| Cc1ccccc1O |  | inactive |
| CCCCn1cc[n+](C)c1 |  | inactive |
